Only some compounds are listed: those with a hit (about 2.4% of all), similar ones and a draw of the others.
Cruzain inh noDet = inhibitors of Trypanosoma cruzi cruzain without detergent; purified cruzain, Z-FR-AMC fluorescence, no detergent; Potency, µM, inactives show max response, negative = inhibition, usual class: inhibitors; actives 2.3% (n = 200,000);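 also: plate controls were enzyme without inhibitor for no effect and buffer without enzyme for full effect; nearly all actives have a fitted effect of over 40% in size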
Target sequence (P25779 123-467 limits assumed): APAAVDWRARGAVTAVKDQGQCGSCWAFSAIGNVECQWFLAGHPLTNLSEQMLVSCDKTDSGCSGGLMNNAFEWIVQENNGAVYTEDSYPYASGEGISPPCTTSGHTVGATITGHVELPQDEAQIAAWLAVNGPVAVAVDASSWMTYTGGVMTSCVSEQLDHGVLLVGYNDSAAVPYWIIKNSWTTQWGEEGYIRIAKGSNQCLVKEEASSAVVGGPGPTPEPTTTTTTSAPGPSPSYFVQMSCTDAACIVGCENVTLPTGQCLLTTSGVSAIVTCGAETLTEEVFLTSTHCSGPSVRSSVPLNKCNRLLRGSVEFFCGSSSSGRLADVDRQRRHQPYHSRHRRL
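Detergent-free condition (0.00005% Triton X-100) in acetate buffer pH 5.5 with DTT. 1.5 nM enzyme and compound were pre-mixed 15 min, then 2 uM Z-FR-AMC substrate added; reaction progress from fluorescence change between first and third reads (60 s).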
Cruzain Triton = inhibitors of Trypanosoma cruzi cruzain with detergent | Potency, µM, for inactives: max response, negative = inhibition, usual class: inhibitors | AID 1478 | P25779 | actives 0.43% (n = 200,000) | purified cruzain, Z-FR-AMC fluorescence, 0.01% Triton;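 also: plate controls were neutral wells for no effect and buffer without enzyme for full effect; nearly all actives have a fitted effect of over 40% in size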
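Read-out: AMC fluorescence (360 nm excitation, 450 nm emission), four reads over 2 min, first-to-third difference used. Conditions: cruzain 1.5 nM, Z-FR-AMC 2 uM, pH 5.5 acetate, 5 mM DTT, 0.01% Triton X-100.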
The depositor's hits bear a star; ? = inconclusive. Calls follow the shape of the dose curve; as a rule, active = well fitted curve in the direction sought with a large enough effect; inconclusive = small, poorly fitted or top-dose-only effect, or another doubt; inactive = no such curve, though single readings can be large; an effect the other way counts as inactive or inconclusive. Potency is read from the fitted curve at half-maximal effect.

SMILES | Cruzain inh noDet | Cruzain Triton
COc1ccc(OC)c(NC(=O)Cn2c(=O)n(-c3ccc(Cl)cc3)c(=O)c3c(C)c(C)sc32)c1 | -2% | 0%
Cc1ccc(N2CC(NC(=O)c3ccco3)CC2=O)cc1 (stereo not given) | 0% | 2%
Cc1c(Cl)cccc1N=c1c([N+](=O)[O-])nn(-c2ccccc2)n1O | 20µM* | 2%
Nc1nnc(-c2ccc(F)cc2)s1 | 16% | -3%
CCCCn1cnc2c(SC)ncnc21 | -5% | 3%
O=C1C2C3C=CC(C4CC34)C2C(=O)N1/N=C/c1ccc(-c2cccc([N+](=O)[O-])c2)o1 (stereo not given) | 25µM* | -8%
NCCNc1ncnc2ccc(Cl)cc12 | 0% | -2%
Cc1nnsc1C(=O)Oc1ccccc1Cl | -7% | -2%
CC(/C=C1\N=C(SCc2ccccc2Cl)SC1=O)=C\c1ccccc1 | 25µM* | -5%
CSc1ncc(Cl)c(C(=O)Nc2ccc(S(=O)(=O)N3CCC(C)CC3)cc2)n1 | -5% | -9%
COc1ccc(NS(=O)(=O)c2ccc3nc(COc4ccc5ccccc5c4)[nH]c3c2)cc1 | ? | 5%
O=C1OCCN1C(=O)[C@H]1[C@H](c2ccc([N+](=O)[O-])cc2)C(c2ccc(F)cc2)=NN1c1ccc(Br)cc1 | 8.9µM* | 2%
NS(=O)(=O)c1ccc(N=Nc2ncccc2O)cc1 | 2% | 1%
O=C(COC(=O)CCC1CCCC1)Nc1nc2c(F)c(F)c(F)cc2s1 | 10µM* | -4%
N#C/C(=C/c1ccc(O)cc1)c1nc(-c2ccc(-c3ccccc3)cc2)cs1 | 10% | 0%
CSc1ccc(Nc2nn(-c3ccc(OC(F)(F)F)cc3)nc2C(C)=O)cc1 | ? | 2%
O=C(Nc1ccc(C(=O)N2CCN(c3ccccc3)CC2)cc1)c1nsc2ccccc12 | -29% | -1%
CCc1ccc(Cn2c(CNS(=O)(=O)c3ccc4c(c3)CCCC4)nc3cccnc32)cc1 | -1% | -7%
O=C(Nc1nc2n(n1)C(c1ccc(F)cc1)C=C(c1ccc(Cl)cc1)N2)c1ccc([N+](=O)[O-])cc1 (stereo not given) | -4% | -4%
CC(C)Cn1nnnc1S(=O)(=O)Cc1cccc(C#N)c1 | -1% | 3%
CCS(=O)(=O)N1Cc2ccccc2CC1C(=O)Nc1nnc(SCc2ccc(C#N)cc2)s1 (stereo not given) | 25µM* | -6%
Cc1ccccc1CS(=O)(=O)c1nnc([C@H](CC(C)C)NC(=O)OC(C)(C)C)o1 | 25µM* | 13µM*
COc1cccc(-n2c(SCC(=O)Nc3ccc4c(c3)OCO4)nc3c([nH]c4ccccc43)c2=O)c1 | 16µM* | -4%
Cn1c(=O)n(C)c2cc(CNCc3ccccc3Cl)ccc21 | -6% | 0%
CCCOc1ccc(C(=O)Nc2cccc(NC(=O)c3ccc(Cl)cc3Cl)c2)cc1 | ? | 2%
SMILES | Cruzain inh noDet | Cruzain Triton
COc1ccc(Oc2ncc3nc(-c4cccs4)c(=O)n(Cc4cccs4)c3n2)cc1 | 7.9µM* | 4%
O=C(COC(=O)c1cc(-c2cccs2)nc2ccccc12)NCc1ccco1 | 3% | 25µM*
Cc1ccc(/C=C(\NC(=O)c2ccccc2)C(=O)NC(Cc2ccccc2)C(=O)O)cc1 (stereo not given) | -1% | -3%
Cc1ccc(NC(=O)N2CCN(c3nnc(C)c4c(C)n(-c5ccc(Cl)cc5)nc34)CC2)c(C)c1 | -7% | 0%
O=c1c(-c2ccccc2)nc2cnc(N3CCNCC3)nc2n1Cc1cccs1 | 3% | 1%
Cc1ccc2[nH]c3c(c2c1)CC/C(=C/c1ccccc1)C3=O | 13µM* | 4%
COc1ccccc1CCNC(=O)C(C)Sc1nc(-c2ccccc2)cc(C(F)(F)F)n1 (stereo not given) | -9% | -2%
CC(C)Sc1cc(N2CCOCC2)nc(-c2ccccc2)n1 | -8% | -5%
Cc1ccc(CNC(=O)c2nn(C)c3c2CSc2ccc(C)cc2-3)cc1 | 20µM* | -3%
CCN(C(=O)c1cn(-c2cccc(OC)c2)c(=O)c2ccccc12)c1ccccc1C | 17% | -1%
CC(=O)Nc1ccc(-c2csc(NC(=O)CCCc3cccs3)n2)cc1 | 10µM* | -6%
O=c1c(-c2cc(F)cc(F)c2)nc2cncnc2n1Cc1ccccc1Cl | 25µM* | -7%
COc1ccc(C(=O)Nc2cc(Cl)cc(Cl)c2)c(OC)n1 | 13µM* | 2%
Cc1cccn2c(=O)c3cc(C(=O)NCc4ccco4)c(=N)n(CCOCCO)c3nc12 | 5% | -4%
CCOC(=O)c1cc(S(=O)(=O)Nc2ccccc2OCC)[nH]n1 | 16% | 2%
O=C(NCCc1ccc(Cl)cc1)c1c2c(nc3ccccc13)C(=O)N(C1CCCCC1)C2 | -6% | -1%
Cc1ccc(-c2nc3n(n2)C(=O)CC(c2ccc(Cl)cc2)S3)cc1 (stereo not given) | -9% | -4%
CC(C)(C)OC(=O)NCCCCC1=CC2=CC(=O)C(C)(OC(=O)C3CCCC3)C(=O)C2=CO1 (stereo not given) | 2% | 3%
CCCCOCCCn1c(-c2ccco2)nc2nc3ccccc3nc21 | ? | 28µM*
CN(C)S(=O)(=O)c1cc(NC(=O)[C@H](Cc2ccccc2)N2C(=O)c3ccccc3C2=O)ccc1Cl | 20µM* | -4%
CCOc1ccc(S(=O)(=O)NCCC(=O)OCN2C(=O)c3ccccc3C2=O)cc1 | -8% | -7%
Cc1ccc(NC2=C/C(=N/S(=O)(=O)c3cccs3)c3ccccc3C2=O)cc1C | 10µM* | -1%
O=C(O)c1nc(-c2ccccc2)[nH]c1C(=O)O | -6% | 4%
COc1ccc(-c2noc(-c3ccc(N4CCC(C)CC4)c([N+](=O)[O-])c3)n2)cc1OC | 20µM* | -7%
COc1ccc(C(=O)Nc2nc(-c3ccc([N+](=O)[O-])cc3)c(-c3ccc(OC)cc3)s2)cc1 | 10µM* | 2%
SMILES | Cruzain inh noDet | Cruzain Triton
COc1cc(/C=N/O)cc(Cl)c1OC | -2% | -3%
CCNc1nc(SC(C(C)=O)C(C)=O)nc(N(C)C)n1 | -2% | 5%
COc1cccc(/C=N/NC(N)=S)c1OCc1ccccc1Cl | ? | -19%
CCOC(=O)c1ncc2[nH]c3cccc(OC(C)C)c3c2c1C | ? | 0%
COc1ccc(-n2nc(C(=O)c3cccs3)cc(-c3nc4ccccc4[nH]3)c2=N)cc1 | 3% | -12%
CCOC(=O)c1sc2nc(SCC(=O)NCc3ccco3)n(Cc3ccccc3)c(=O)c2c1C | 7.9µM* | 2%
Cc1nn(CC(=O)NCc2ccc(N(C)C)cc2)c(=O)c2c(C)n(-c3ccc(Cl)cc3)nc12 | -14% | 2%
CCCCOc1ccc(-c2nnn(CC(=O)c3c[nH]c4ccccc34)n2)cc1 | 7.9µM* | 6%
O=C(c1ccccc1)c1nn(-c2ccccc2)c2nnc(Cc3ccccc3)c(=O)n12 | 25µM* | -3%
C=CCC(C)(O)c1ccsc1 (stereo not given) | 4% | 4%
COc1ccc(NC(=O)CC2C(=O)N(c3ccc(C)cc3)C(=O)N2CCc2ccccc2)cc1 (stereo not given) | -5% | -5%
CSC1=NSC2=NC(=O)/C(=C\c3coc4ccccc4c3=O)C(=N)N12 | ? | -23%
COc1cccc(NC(=O)CSc2nc3c(oc4ccccc43)c(=O)n2Cc2ccco2)c1 | 9% | -3%
O=C(Nc1ccc(Cl)cc1)c1ccc2c(c1)N(Cc1ccccc1)C(=O)c1ccccc1S2(=O)=O | ? | -7%
CCN(C(=O)Cn1nc(Cc2cccnc2)c2ccccc2c1=O)c1cc(C)ccc1C | 3% | 0%
CC(=O)c1ccc(NC(=O)CN2C(=O)CN(C)C(=O)c3ccccc32)cc1 | 16% | 1%
